This note sets out measurements from PubChem BioAssay AID1117319 (Southern Research Institute, 2015).

The structures appear in SMILES notation. About 1,500 (0.58%) of roughly 260,000 compounds were called active. Inconclusive results (about 5%) are left out. These entries were drawn from the full list. Potency and affinity values are given separately. Unmarked numbers belong to inactive results.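 The calls were made as follows: active = inhibition above a set limit at one or more doses, reproduced on every date tested; inconclusive = results disagree between test dates, or hit never tested in dose response; inactive = the rest.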

The experiment concerns the target Virion infectivity factor (Human immunodeficiency virus type 1 group M subtype B (isolate BH10)) + Virion infectivity factor (Human immunodeficiency virus type 1 group M subtype B (isolate BRU/LAI)) + Virion infectivity factor (Human immunodeficiency virus type 1 group M subtype B (isolate PCV12)) + Virion infectivity factor (Human immunodeficiency virus type 1 group M subtype B (isolate HXB2)) + DNA dC->dU-editing enzyme APOBEC-3G (Homo sapiens) (UniProt P69720+P69721+P69722+P69723+Q9HC16). Kind of experiment: HIV-1 Vif–A3G interaction blockers – biochemical, TR-FRET, GST-Vif 1-94, biotin-A3G peptide, dose response retest, primary screen (AID 1117319).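 Also: Vif residues 1-94 fused to GST binding biotinylated APOBEC3G peptide 110-148; 0% = full assay without inhibitor and 100% = GST in place of GST-Vif.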 As to conditions: TR-FRET GST-Vif / biotin-A3G peptide binding; hits give high values.
For the compound `CCc1ccccc1NC(=O)Nc1ccc2c(c1)OCO2`, the inhibition is -3.87%.
As to `Cn1cccc1C(=O)NC(=O)COC(=O)C12CC3CC(CC(O)(C3)C1)C2`, the inhibition is 9.63%.
The same measure for `Cn1cccc1C(=O)NC(=O)COC(=O)CC12CC3CC(CC(C3)C1)C2`: -0.55%; for `COc1ccc(Br)cc1/C=N/NC(=O)c1cccnc1`: 4.05%.
The same measure for `O=C(O)CN1C(=O)/C(=C/C=C/c2ccccc2)SC1=S`: 5.16%; for `CCC(C(=O)O)N1C(=O)/C(=C/C(C)=C/c2ccccc2)SC1=S` (stereo not drawn): -2.68%.
Next, `O=C(O)CCN1C(=O)/C(=C\c2ccc(-c3nc4ccccc4s3)o2)SC1=S`: 32.3%; `O=C(O)C(Cc1ccccc1)N1C(=O)/C(=C/c2ccccc2)SC1=S` (stereo not drawn): -5.34%.
With `O=C(O)C(Cc1ccccc1)N1C(=O)/C(=C/c2cccs2)SC1=S` (stereo not drawn), the inhibition is 24.3%.
Next, `O=C(O)CCN1C(=O)/C(=C/c2ccc(-c3nc4ccccc4s3)o2)SC1=S`: 1.36%; `CCOc1cc(C2NC(=O)NC(C)=C2C(=O)OCc2ccccc2)ccc1O` (stereo not drawn): 0.18%.
Next, `CCOC(=O)N1CCN(Cc2nc3c(c(=O)[nH]c(=O)n3C)n2Cc2ccccc2C)CC1`: 23.6%; `O=C(CNC(=O)c1ccccc1)Nc1ccsc1C(=O)O`: -11.3%.
Next, `COc1ccc(Cc2noc(CN3CCNC(=O)CC3)n2)cc1OC`: 3.31%; `O=c1c2nnn(Cc3ccccc3)c2ncn1C/C=C/c1ccccc1`: -0.52%.
Turning to `Nc1ccc2c3c(ccc([N+](=O)[O-])c13)CC2`, the inhibition was -1.18%.
Next, `CC(=O)c1ccc2c3c(ccc([N+](=O)[O-])c13)CC2`: -4.85%; `Cc1nnc(SCCn2c(N3CCCCC3)nc3c2c(=O)[nH]c(=O)n3C)s1`: 0.62%.
Turning to `COc1ccccc1CNC(=O)CCn1c(=O)oc2ccccc21`, the inhibition was 0.68%.
Next, `CCOc1ccccc1CNC(=O)Cn1c(=O)oc2ccccc21`: 72.4%; `O=C(Nc1ccccc1N1CCOCC1)c1ccc2c(c1)OCCO2`: -3.74%.
Next, `CC(OC(=O)/C=C/c1ccc2ccccc2n1)C(=O)N(C)c1ccccc1` (stereo not drawn): 1.44%; `Cc1ccc(Cn2nnnc2CN2CCC(O)(c3ccccc3F)CC2)cc1`: 20%; `CCCCCCCCS(=O)CCC(=O)O` (stereo not drawn): 11.3%.
Next, `CCCCCCCCCCCCC(=O)CCCCC(=O)O`: -6.1%.
For the compound `O=C1CC(N2CCN(c3ccc(C(=O)c4ccc(F)cc4)cc3)CC2)C(=O)N1` (stereo not drawn), the inhibition is 28.2%.
The same measure for `CC(C)(C)NC(=O)c1sccc1C(=O)O`: 9.39%; for `Cc1ccc(C)n1-c1ccsc1C(=O)CC#N`: 22.9%.
